From PubChem BioAssay (NCI) come the findings set out here.

This is part of a sample that, as a whole, favours compounds with a hit. Of some 83,000 tested, about 20% had one in any assay.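 Negative percent growth values reflect cell death: -40 means 40% of the cells present at the start died, and -100 means all died.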 Values without a mark were called inactive. Activity calls are given as the source filed them. How the source made its calls: active means growth percent below 10; inactive means the rest.

Test systems include MOLT-4 leukemia; SR leukemia; RPMI-8226 leukemia; OVCAR-8 ovarian; OVCAR-5 ovarian; OVCAR-4 ovarian; SK-OV-3 ovarian; IGROV1 ovarian; OVCAR-3 ovarian; HS 578T breast; NCI/ADR-RES ovarian; T-47D breast; BT-549 breast; MDA-MB-435 melanoma; SW-620 colon; MCF7 breast; HCT-116 colon; HCC-2998 colon; KM12 colon.
Common to all, as to test: NCI-60 one-dose screen, 48 h (100 = growth as untreated, 0 = no growth, -100 = all killed)
Holding throughout (settings): 10 µM unless noted

`C[C@]12CCc3sc(NCCc4ccccc4)nc3C1=CC[C@@H]1[C@@H]2CC[C@]2(C)C(=O)CC[C@@H]12`: the growth was 4.71% (active) with MOLT-4 leukemia; 0.916% (active) in the experiment with SR leukemia; -5.28% (active) in the experiment on RPMI-8226 leukemia; 72.1% with OVCAR-8 ovarian; 100% in the experiment with OVCAR-5 ovarian; 74.2% in the experiment on OVCAR-4 ovarian. For the same compound, the growth was 112% with SK-OV-3 ovarian; 88% in the experiment on IGROV1 ovarian; 6.41% (active) in the experiment on OVCAR-3 ovarian; 75.5% in the experiment with HS 578T breast; 70.2% in the experiment with NCI/ADR-RES ovarian; 75.2% in the experiment on T-47D breast. The growth with BT-549 breast was 60.4%; in the experiment on MDA-MB-435 melanoma, 58.1%; with SW-620 colon it was 35.3%; with MCF7 breast, 20.4%; in the experiment with HCT-116 colon, 21.2%; in the experiment with HCC-2998 colon, 106%. Also, in the experiment with KM12 colon, the growth was 74.7%.

As for `CC[C@H](C)[C@H](NC(=O)[C@H]1CCCCN1C)C(=O)N(C)[C@H](C[C@@H](OC(C)=O)c1nc(C(=O)NC23CC(C(=O)OC)(C2)C3)cs1)C(C)C`, the growth was 6.06% (active) in the experiment on MOLT-4 leukemia; 0.833% (active) in the experiment on SR leukemia; 25.6% with RPMI-8226 leukemia; 18.6% in the experiment with OVCAR-8 ovarian; 53.7% with OVCAR-5 ovarian; 42.7% with OVCAR-4 ovarian. Besides, the growth in the experiment with SK-OV-3 ovarian was 24.4%; in the experiment on IGROV1 ovarian it was 32%; in the experiment on OVCAR-3 ovarian, -18.6% (active); with HS 578T breast, 27.5%; in the experiment with NCI/ADR-RES ovarian, 10%; with T-47D breast, 64.4%. For the same compound, the growth with BT-549 breast was -39.2% (active); in the experiment on MDA-MB-435 melanoma, -14.1% (active); with SW-620 colon it was 39.4%; with MCF7 breast, 12.1%; with HCT-116 colon, 5.83% (active); in the experiment on HCC-2998 colon, 10.4%. For the same compound, the growth in the experiment with KM12 colon was 0.539% (active).

With `CC[C@H](C)[C@H](NC(=O)c1ccccn1)C(=O)N(C)[C@H](C[C@@H](OC(C)=O)c1nc(C(=O)N[C@@H](Cc2ccccc2)C[C@H](C)C(=O)OC)cs1)C(C)C`, the growth with MOLT-4 leukemia is 19.5%; in the experiment on SR leukemia it was 4.97% (active); in the experiment with RPMI-8226 leukemia, 19.9%; in the experiment with OVCAR-8 ovarian it was 22.6%; in the experiment with OVCAR-5 ovarian it was 49.6%; in the experiment with OVCAR-4 ovarian, 47.8%. The growth was 41.2% with SK-OV-3 ovarian; 28.4% in the experiment with IGROV1 ovarian; -22.5% (active) with OVCAR-3 ovarian; -1.12% (active) in the experiment with HS 578T breast; 16.1% with NCI/ADR-RES ovarian; 80.7% with T-47D breast. The growth was 24.2% in the experiment on BT-549 breast; -25.3% (active) in the experiment on MDA-MB-435 melanoma; 25.7% with SW-620 colon; 21.2% in the experiment on MCF7 breast; 9.41% (active) in the experiment with HCT-116 colon; 23.9% in the experiment with HCC-2998 colon. Besides, the growth in the experiment with KM12 colon is 10.2%.

With `COc1ccc(/C=C\c2cc(OC)c(OC)c(OC)c2)cc1OCC(=O)Nc1nc2ccc(C(F)(F)F)cc2s1`, the growth is 16.3% in the experiment on MOLT-4 leukemia; 26.5% in the experiment with SR leukemia; 21.2% in the experiment on RPMI-8226 leukemia; 17.5% in the experiment with OVCAR-8 ovarian; 94.1% with OVCAR-5 ovarian; 57.4% in the experiment with OVCAR-4 ovarian. Besides, the growth is 10.8% with SK-OV-3 ovarian; 19.3% in the experiment with IGROV1 ovarian; -51.8% (active) in the experiment with OVCAR-3 ovarian; -8.14% (active) in the experiment with HS 578T breast; -11.8% (active) in the experiment on NCI/ADR-RES ovarian; 37.7% in the experiment with T-47D breast. In addition, the growth in the experiment on BT-549 breast was 43.1%; with MDA-MB-435 melanoma it was -34.9% (active); in the experiment on SW-620 colon it was 28.3%; in the experiment on MCF7 breast, 15.1%; in the experiment on HCT-116 colon, 13.8%; in the experiment with HCC-2998 colon it was 64.7%. For the same compound, in the experiment with KM12 colon, the growth was 17.9%.

Turning to `Cc1sc2c(c1C)C(c1ccc(Cl)cc1)=N[C@@H](CC(=O)OC(C)(C)C)c1nnc(C)n1-2`, the growth in the experiment on MOLT-4 leukemia was 48.3%; in the experiment with SR leukemia it was 19.2%; with RPMI-8226 leukemia, 23.5%; in the experiment on OVCAR-8 ovarian, 53%; in the experiment on OVCAR-5 ovarian it was 45.4%; in the experiment with OVCAR-4 ovarian, 42.6%. Also, the growth was 39.3% in the experiment on SK-OV-3 ovarian; 31.4% in the experiment with IGROV1 ovarian; 20% with OVCAR-3 ovarian; -4.04% (active) in the experiment on HS 578T breast; 34.2% in the experiment on NCI/ADR-RES ovarian; 51.9% in the experiment on T-47D breast. Also, the growth in the experiment with BT-549 breast was 58.5%; in the experiment with MDA-MB-435 melanoma, 30%; in the experiment on SW-620 colon, 52.4%; in the experiment on MCF7 breast, 19.1%; in the experiment on HCT-116 colon, 31%; in the experiment on HCC-2998 colon, 19.1%. In addition, the growth with KM12 colon was 40.7%.

On to `CC(=O)OC[C@]1(C)C=C2C(=O)[C@](C)(O)C3(CC3)C(C)=C2[C@H]1OC(=O)N(C)CCN(C)C(=O)OC(C)(C)C`, for which the growth was 10.5% in the experiment with MOLT-4 leukemia; 14% in the experiment with SR leukemia; 32.9% in the experiment with RPMI-8226 leukemia; -12% (active) in the experiment with OVCAR-8 ovarian; 3.2% (active) with OVCAR-5 ovarian; -2.23% (active) with OVCAR-4 ovarian. Also, the growth was 1.41% (active) in the experiment with SK-OV-3 ovarian; 1.75% (active) with IGROV1 ovarian; -8.01% (active) with OVCAR-3 ovarian; 17.5% in the experiment with HS 578T breast; -2.04% (active) with NCI/ADR-RES ovarian; 8.4% (active) in the experiment with T-47D breast. Further, the growth is -32.8% (active) in the experiment on BT-549 breast; -47% (active) with MDA-MB-435 melanoma; 10.4% with SW-620 colon; 2.67% (active) with MCF7 breast; 3.86% (active) in the experiment on HCT-116 colon; 6.65% (active) with HCC-2998 colon. Further, the growth in the experiment with KM12 colon was 13%.

For `C=COC(=O)CCN1CC1`, the growth with MOLT-4 leukemia is 98.2%; with SR leukemia, 100%; with RPMI-8226 leukemia it was 104%; in the experiment on OVCAR-8 ovarian it was 104%; in the experiment on OVCAR-5 ovarian it was 110%; in the experiment on OVCAR-4 ovarian it was 107%. The growth in the experiment with SK-OV-3 ovarian was 101%; in the experiment with IGROV1 ovarian it was 108%; in the experiment with OVCAR-3 ovarian, 112%; in the experiment on HS 578T breast, 104%; in the experiment on NCI/ADR-RES ovarian, 111%; with T-47D breast, 106%. The growth is 110% in the experiment on BT-549 breast; 105% with MDA-MB-435 melanoma; 106% with SW-620 colon; 101% in the experiment on MCF7 breast; 103% in the experiment with HCT-116 colon; 110% with HCC-2998 colon. In addition, in the experiment on KM12 colon, the growth is 107%.
